Measurements published in PubChem BioAssay (NCI).
Compounds without any hit were thinned out: in the full panel of roughly 83,000, 20% have a hit.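 Testing used 96-well plates and a 48-hour single-concentration exposure. Example: -40 means 40% of the starting cells died.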 A number with no mark means an inactive call. Active and inactive are the calls of the source. The calls were made as follows: active = growth percent below 10; inactive = the rest.

Assays:
Experiment in all cases: NCI-60 one-dose screen, 48 h (100 = growth as untreated, 0 = no growth, -100 = all killed)
Settings in all cases: 10 µM unless noted
SK-MEL-2 melanoma = test system: SK-MEL-2 melanoma
EKVX NSCLC = test system: EKVX NSCLC
SN12C renal = test system: SN12C renal
UO-31 renal = test system: UO-31 renal
TK-10 renal = test system: TK-10 renal
ACHN renal = test system: ACHN renal
CAKI-1 renal = test system: CAKI-1 renal
A498 renal = test system: A498 renal
CCRF-CEM leukemia = test system: CCRF-CEM leukemia
MOLT-4 leukemia = test system: MOLT-4 leukemia

| SMILES | growth (SK-MEL-2 melanoma) | growth (EKVX NSCLC) [%] | growth (SN12C renal) | growth (UO-31 renal) | growth (TK-10 renal) | growth (ACHN renal) | growth (CAKI-1 renal) | growth (A498 renal) | growth (CCRF-CEM leukemia) | growth (MOLT-4 leukemia) |
| --- | --- | --- | --- | --- | --- | --- | --- | --- | --- | --- |
| CCSc1nnc(NC(=O)COc2ccc(Cl)cc2C)s1 | 48.6% | 102 | 101% | 46.2% | 116% | 96.5% | 85.8% | 109% | 99.1% | 95.6% |
| NC(=O)c1c(NC(=O)c2ccc(OCC3CCCO3)cc2)sc2c1CCCC2 (stereo not given) | 84.9% | 89.6 | 90.7% | 35% | 126% | 106% | 108% | 86.5% | 79.9% | 99.3% |
| O=[N+]([O-])c1c(S(=O)(=O)O)cc2cc(S(=O)(=O)O)ccc2c1[N+](=O)[O-] | 107% | 101 | 101% | 76.5% | 93% | 98.8% | 93.8% | 106% | 107% | 93.8% |
| O=C1NCC(c2cc3ccccc3[nH]c2=O)Nc2ccccc21 (stereo not given) | 100% | 106 | 99.7% | 76.8% | 87.8% | 99.7% | 88.1% | 104% | 110% | 111% |
| CC/C=C\C[C@H](O)C/C=C1/C(=O)C(Cl)=C[C@@H]1C/C=C\CCCC(=O)O | 54% | 63.9 | 22.8% | 64.2% | 78.9% | 45.3% | 79.1% | 134% | 2.58% (active) | 40.5% |
| O=S(=O)(NCCCNc1cc(-c2cn(-c3ccccc3)nc2-c2cccc(O)c2)ccn1)c1ccc(C(F)(F)F)cc1 | 72.7% | 40.8 | 50.1% | 24.9% | 77.7% | 31.5% | 34.7% | 57.2% | 30.2% | 16% |
| Cn1c(=O)c2c(nc3n2CCN(CCc2ccc(OCCN4CCOCC4)cc2)C3)n(C)c1=O | 101% | 102 | 104% | 93.8% | 104% | 106% | 97.5% | 81.3% | 105% | 98% |
| CCC(c1cccc(Br)c1)C(C(=O)O)c1ccc(OC)cc1 (stereo not given) | 103% | 100 | 105% | 90.9% | 107% | 107% | 93.2% | 100% | 110% | 111% |
| CSc1ccccc1C#C/C=C\C#Cc1ccccc1N1CCCC1=O | 35.4% | 55.3 | 72.1% | 23.3% | 83.1% | 57.9% | 70.2% | 55.3% | 23.6% | 27.4% |
| CC(Cc1nnc(SCC(=O)Nc2ccc(I)cc2)n1N)c1ccccc1 (stereo not given) | 69.8% | 82.5 | 98.4% | 74.1% | 89.9% | 86.5% | 104% | 99.9% | 54.9% | 93.4% |
| CN(C)CCCNC(=O)C(c1ccccc1)c1ccccc1 | 95.6% | 106 | 96.8% | 84.1% | 88.2% | 93.5% | 99.5% | 104% | 100% | 85.3% |
| COc1ccc(Cl)cc1NC(N)=S | 107% | 105 | 105% | 97% | 89.5% | 110% | 97.3% | 95.9% | 105% | 99.7% |
| O=S(=O)(NCCCNc1cc(-c2cn(-c3ccccc3)nc2-c2cccc(O)c2)ccn1)c1ccc(Cl)cc1 | 5.9% (active) | 27.6 | 34.5% | 10% | 33.5% | 17% | 15.3% | 26.4% | 11.6% | 4.49% (active) |
| Nc1ccc(S(=O)(=O)c2ccc(Cl)cc2)cc1 | 98.4% | 94.7 | 95.3% | 86.4% | 96.4% | 97.1% | 93.6% | 108% | 111% | 103% |
| CCNc1nc(N2CC(=O)Nc3cc(OC)ccc32)c2ccccc2n1 | 31.6% | 12.8 | 27% | 15.6% | 21.3% | 8.34% (active) | 22.6% | -11.4% (active) | 26.8% | 24.8% |
| O=C(Nc1ccc(F)cc1)c1cc([N+](=O)[O-])ccc1O | 37% | 77 | 82.4% | 58.9% | 81.6% | 73.2% | 67.1% | 25.5% | 59.5% | 63.3% |
| C=C1C(=O)O[C@H]2[C@H]1CC/C(COC(=O)NCc1cc(OC)c(OC)c(OC)c1)=C\CC[C@@]1(C)O[C@@H]21 | 73.8% | 75.8 | 47.6% | 70.6% | 51.6% | 45.5% | 54.1% | 109% | 6.67% (active) | 54.1% |
| CCOC(=O)c1cc(/C(=N\O)c2cc(OC)c(OC)c(OC)c2)n2c(C)cccc12 | 21.8% | 36.6 | 54.3% | 54% | 21.2% | 37.3% | 36% | -1.4% (active) | 22.5% | 28.5% |
| CCCn1c(=S)sc2c(Cl)nc(C)nc21 | 1.85% (active) | 106 | 113% | 103% | 137% | 83.1% | 63.8% | 98.5% | 72% | 116% |
| O=P([O-])(O)OP(=O)([O-])O.[NH-][C@H]1CCCC[C@@H]1[NH-].[OH-].[OH-].[Pt+4] | 117% | 100 | 105% | 96.6% | 102% | 86.3% | 94.8% | 81.7% | 98.4% | 87.8% |
| CC(C)(C)OC(=O)N1C/C(=C\c2cccs2)C(=O)/C(=C/c2cccs2)C1 | 95.6% | 99.5 | 93.6% | 71.4% | 110% | 97.2% | 67.2% | 81.9% | 51.7% | 69.4% |
| O=C(OCCCCOC(=O)n1cnc2ccccc21)n1cnc2ccccc21 | 101% | 98.7 | 96% | 78.9% | 110% | 101% | 93.2% | 89.3% | 101% | 86.2% |
| COC(=O)c1ccc2nc(-c3cc4ccccc4n3C)n(CCCCOc3cc4c(cc3OC)C(=O)N3CCC[C@H]3C=N4)c2c1 | -40.3% (active) | 10.8 | 3.64% (active) | -57.3% (active) | -17.7% (active) | -5.96% (active) | -20.7% (active) | -60.3% (active) | -35.1% (active) | 3.44% (active) |
| COc1cc(C2C3=C(COC3=O)Nc3c2ccc2c3CCCC2)cc2c1OCO2 (stereo not given) | 18.6% | 47.9 | 28% | 47.7% | 65.9% | 29.2% | 33.2% | 8.51% (active) | 14.6% | 18.3% |
| CCC(=O)Nc1ccccc1C#C/C=C\C#Cc1ccccc1SC | 28% | 65.6 | 82.1% | 21.5% | 71.5% | 77.7% | 70.6% | 59.9% | 26.9% | 40.7% |
| O=S(=O)(NCCNc1cc(-c2cn(-c3ccccc3)nc2-c2ccccc2)ccn1)c1cccc2ccccc12 | 89.5% | 36.5 | 58.9% | 22.3% | 66.8% | 51.7% | 49.8% | 72.5% | 83.5% | 28.4% |
| COc1ccc(/C=C(\C#N)c2ccc([N+](=O)[O-])cc2)c2ccccc12 | 59.8% | 52.9 | 41.4% | 66.5% | 88.1% | 37.9% | 64.3% | 60% | 83% | 88.3% |
